Values joined by “and” are separate entries in the source; they are usually repeats but may differ in a detail not shown here. Identical values can stand only once. Inconclusive results are not listed. Active and inactive are the calls of the source. The call rests on the fitted dose curve; in most records, active means well fitted inhibition curve with a large enough effect; inconclusive means small, poorly fitted or top-dose-only effect; inactive means no such curve, though single readings can be large or run the other way. Positions of bridges follow the written chain, without caps; N, C: chain ends. Non-standard residues stand in square brackets, D forms with d. Residues, ends and D or L forms follow the SMILES beside them. ξ: configuration not given here. *: point of attachment. Octanoyl(6-Me) = CCC(C)CCCCC(=O)*; ξThr(3R) = C[C@@H](O)C(N)C(=O)O; dDab = NCC[C@@H](N)C(=O)O; Dab = NCC[C@H](N)C(=O)O; Nva = CCC[C@H](N)C(=O)O; Cbz = O=C(OCc1ccccc1)*
assay: Primary qHTS for inhibitors of nuclear receptor binding SET domain protein 2 (NSD2) in an RCH-ACV wild type WT cells (2C) (AID 1645877); conditions: RCH-ACV (leukaemia line) NSD2 WT (2C) viability, CellTiter-Glo, 72 h; series mostly up to 44.9 µM; activity change, negative = cell killing: at the top concentration; further: nearly all actives have a fitted effect of over 70% in size
Source text: Assay Provider: Jonathan D. Licht, MD
University of Florida College of Medicine, Gainesville, FL
Mutations in epigenetic regulators are common in relapsed pediatric acute lymphoblastic leukemia (ALL). Here, we uncovered the mechanism underlying the relapse of ALL driven by an activating mutation of the NSD2 histone methyltransferase (p.E1099K). […] Correction of this mutation restored glucocorticoid sensitivity. The transcriptional response to glucocorticoids was blocked in NSD2 mutant cells due to depressed glucocorticoid receptor (GR) levels and the failure of glucocorticoids to autoactivate GR expression. […] Pre-treatment of NSD2 p.E1099K cell lines and PDX samples with PRC2 inhibitors reversed glucocorticoid resistance in vitro and in vivo.
High-throughput drug screening of isogenic RCH-ACV cell lines was performed at the National Center for Advancing Translational Science (NCATS), National Institutes of Health as previously described (1). Briefly, isogenic RCH-ACV NSD2 p.E1099K mutant (9B) and WT cells (2C) were plated at 500 cells/well in a 1536-well plate with a 72-hour incubation with compounds prior to addition of CellTiter-Glo to assess cell viability. NCATS libraries screened include: NPC, MIPE 5.0, Kinase and NPACT. To determine compound activity in the qHTS assay, the concentration-response data for each sample was plotted and modeled by a four-parameter logistic fit yielding IC50 and efficacy (maximal response) values. The area under the curve (AUC) of the dose-response curve ensures both efficacy (magnitude of cell killing) and potency (concentration that elicits cell killing) are accounted for in the analysis of activity.
1. Tobie D Lee, Olivia W Lee, Kyle R Brimacombe, Lu Chen, Rajarshi Guha, Sabrina Lusvarghi, Bethilehem G Tebase, Carleen Klumpp-Thomas, Robert W Robey, Suresh V Ambudkar, Min Shen, Michael M Gottesman, Matthew D Hall. A High-Throughput Screen of a Library of Therapeutics Identifies Cytotoxic Substrates of P-glycoprotein. Mol Pharmacol. 2019, Nov;96(5):629-640.
On the % scale 0 is the no-effect control and ±100 the full control effect.

Row | Structure (SMILES) | activity change, negative = cell killing | Potency | outcome
1 | COc1cc(C(C)C)c(Oc2cnc(NC(CO)CO)nc2N)cc1I | -2.63% (inactive) |  | 
2 | O=C(c1ccc(F)cc1)N1CCC[C@H](c2nc(-c3ccc(F)cc3)no2)C1 | -1.94% (inactive) |  | 
3 | Nc1ccc(C(=O)Nc2cccc(-c3nc(N4CCOCC4)c4oc5ncccc5c4n3)c2)cn1 |  | 1.29 µM (active) and 1.05 µM (active) | 
4 | CCn1c(=O)c2c(nc(C=Cc3ccc(OC)c(OC)c3)n2C)n(CC)c1=O | -3.71% (inactive) |  | 
5 | COc1ccc2c(c1OC)C(=O)OC2[C@H]1c2c(cc3c(c2OC)OCO3)CCN1C (stereo not given in full) |  | 23500 nM (active) | 
6 | CC(C)(C)c1nc2c3cc[nH]c(=O)c3c3cc(F)ccc3c2[nH]1 |  | 468 nM (active) | 
7 | CCS(=O)(=O)Nc1ccc2[nH]c(O)c(C(=Nc3ccc(CN4CCCCC4)cc3)c3ccccc3)c2c1 |  | 29.5 nM (active) | 
8 | O=[N+]([O-])c1cn2c(n1)OC[C@@H](OCc1ccc(OC(F)(F)F)cc1)C2 | -24.3% (inactive) |  | 
9 | Cc1cc(Nc2ncc3c(n2)N(C)C(=O)N(c2cc(NC(=O)c4cccc(C(F)(F)F)c4)ccc2C)C3)n(C)n1 |  | 132 nM (active) | 
10 | CCN(CC)Cc1ccc2cc(COC(=O)Nc3ccc(C(=O)NO)cc3)ccc2c1 |  | 230 nM (active) and 525 nM (active) | 
11 | CN1CCCN(C(=O)c2cccc(-c3ccc(C=C4C(=O)Nc5ccc(Cl)cc54)o3)c2)CC1 |  | 184 nM (active) | 
12 | Cc1cc(O)c2c(c1)C(=O)c1cccc(O)c1C2=O |  |  | inactive
13 | CC(C)n1cnc2c(NCCc3ccc(O)cc3)nc(-c3csc4ccccc34)nc21 |  | 26300 nM (active) | 
14 | CCC[C@H]1C[C@H](C(=O)N[C@@H]([C@@H]2O[C@@H](SC)[C@@H](O)[C@@H](O)[C@@H]2O)[C@H](C)Cl)N(C)C1 | -7.85% (inactive) |  | 
15 | CCc1nc(-c2cccc(C)c2)c(-c2ccnc(NC(=O)c3ccccc3)c2)s1 |  | 16300 nM (active) | 
16 | COc1cc([C@@H]2c3cc4c(cc3[C@H](O)[C@H]3COC(=O)[C@@H]23)OCO4)cc(OC)c1OC |  | 417 nM (active) | 
17 | CCN(CC)CCCCNc1ncc2c(n1)N(C)C(=O)N(c1c(Cl)c(OC)cc(OC)c1Cl)C2 |  | 13200 nM (active) | 
18 | N#Cc1c(NC(=O)c2cccc3ccccc23)sc2c1CCCC2 |  | 263 nM (active) | 
19 | Cc1ccc2nc(NCCN)c3ncc(C)n3c2c1 |  | 9.2 µM (active) and 3.72 µM (active) | 
20 | c1coc(CNc2ncnc3nc[nH]c23)c1 | -16% (inactive) |  | 

Row | Structure (SMILES) | activity change, negative = cell killing | Potency | outcome
21 | CNC(=O)Nc1ccc(-c2nc(N3CC4CCC(C3)O4)c3cnn(C4CCC5(CC4)OCCO5)c3n2)cc1 |  | 118 nM (active) | 
22 | OC[C@H]1OC(O)C[C@@H](O)[C@H]1O (stereo not given in full) | -13.7% (inactive) |  | 
23 | O=C1NC(O)CCN1[C@@H]1O[C@H](CO)[C@H](O)[C@H]1O (stereo not given in full) |  |  | inactive
24 | CC(C)Oc1ccc(C(=O)N[C@H](CNC(=O)CN(C)C)Cc2ccc(-c3cn4cccc([C@H](C)O)c4n3)cc2)cc1Cl |  | 59 nM (active) | 
25 | c1ccc(CNc2nc(NCc3ccccc3)c3ccccc3n2)cc1 |  | 5900 nM (active) | 
26 | COc1cc(C[C@@H](CO)[C@H](CO)Cc2ccc(O)c(OC)c2)ccc1O | 6.9% (inactive) |  | 
27 | NC(=O)c1cccc(-c2cccc(OC(=O)NC3CCCCC3)c2)c1 | -20.9% (inactive) |  | 
28 | C[C@H](NC(=O)[C@@H](O)c1cc(F)cc(F)c1)C(=O)N[C@@H]1C(=O)N(C)c2ccccc2-c2ccccc21 | -28.6% (inactive) |  | 
29 | C#Cc1cccc(Nc2ncnc3cc(OCCOC)c(OCCO)cc23)c1 |  | 13200 nM (active) | 
30 | Cc1coc2c1C(=O)C(=O)c1c-2ccc2c(C)cccc12 | -10.2% (inactive) |  | 
31 | N=c1ccn2c(n1)O[C@H]1[C@@H](O)[C@@H](CO)O[C@H]12 |  | 23.5 nM (active) | 
32 | CC(C)[C@H](CO)Nc1nc(Nc2cccc(Cl)c2)c2ncn(C(C)C)c2n1 |  | 9340 nM (active) | 
33 | CN(C)c1ccc(C(=O)NCCCCCCC(=O)NO)cc1 |  | 934 nM (active) | 
34 | CCC[C@@H](C=O)NC(=O)[C@H](CC(C)C)NC(=O)[C@H](CC(C)C)NC(=O)OCc1ccccc1 (Cbz-Leu-Leu-[Nva]-aldehyde) |  | 1050 nM (active) | 
35 | CCC(C)CCCCC(=O)N[C@@H](CCN)C(=O)NC(C(=O)N[C@H](CCN)C(=O)N[C@@H]1CCNC(=O)C([C@@H](C)O)NC(=O)[C@@H](CCN)NC(=O)[C@@H](CCN)NC(=O)[C@@H](CC(C)C)NC(=O)[C@H](Cc2ccccc2)NC(=O)[C@H](CCN)NC1=O)[C@@H](C)O (stereo partly drawn) ({Octanoyl(6-Me)}-[Dab][ξThr(3R)][dDab][dDab][Dab]F[dL][dDab][dDab][ξThr(3R)]; lactam 4-C) | 1.37% (inactive) |  | 
36 | COC(=O)[C@H](CCCN=C(N)N)NS(=O)(=O)c1ccc(C)cc1 |  |  | inactive
37 | CC[C@@]1([C@@H]2O[C@@H]([C@H]3O[C@@](O)(CO)[C@H](C)C[C@H]3C)C[C@H]2C)CC[C@H]([C@]2(C)CC[C@]3(C[C@H](O)[C@@H](C)[C@@H]([C@@H](C)[C@@H](OC)[C@H](C)C(=O)O)O3)O2)O1 |  | 102 nM (active) | 
38 | Oc1ccc([C@@H]2Oc3ccc(O)cc3[C@@H]3CCC[C@@H]32)cc1 |  | 5900 nM (active) | 
39 | Cc1ccc(O)c(C(CCN(C(C)C)C(C)C)c2ccccc2)c1 (stereo not given) |  |  | inactive
40 | NC(=NCCCCCCN=C(N)N=C(N)Nc1ccc(Cl)cc1)N=C(N)Nc1ccc(Cl)cc1 |  | 5250 nM (active) | 

Source: PubChem BioAssay (NCATS)
